Test results reported in PubChem BioAssay AID463173 (ICCB-Longwood Screening Facility, Harvard Medical School, 2010).
Out of some 52,000 compounds screened, about 1,700 (3.3%) were called active. No stated cut-off is given here; in the data, active means survival mostly below about 52% (no sharp cut-off); inactive means mostly above about 56%. The sample as a whole holds a higher share of actives than the screen did.

system: Wild type; experiment: growth inhibition of S. aureus wild type versus tarO mutant, primary screen, teichoic acid synthesis inhibitors, RN4220, OD600 (AID 463173); conditions: S. aureus RN4220 wild type/DeltatarO growth, OD600, 18 h, active compounds read low, screened at 18.75 µg/mL (by protocol)

| SMILES | survival |
| --- | --- |
| O=C(NC1CC(=O)N(c2ccc(Cl)cc2)C1)c1ccc(S(=O)(=O)N2CCOCC2)cc1 (stereo unspecified) | 91% (inactive) |
| CCOc1ccc(S(=O)(=O)Nc2cccc(-c3ccc(OCC)nn3)c2)cc1 | 71% (inactive) |
| CCC(CC)C(=O)N1c2ccccc2C(C)(c2ccccc2)CC1(C)C (stereo unspecified) | -2% (active) |
| CCC(C)Nc1sc(S(=O)(=O)CC)nc1S(=O)(=O)c1ccc(C)cc1 (stereo unspecified) | 78% (inactive) |
| COc1ccc(C(=O)Oc2ccc3oc(=O)sc3c2)cc1 | 95% (inactive) |
| Cc1ccccc1CN1CCc2nc(N3CCN(c4ccccn4)CC3)ncc2C1 | 71% (inactive) |
| CCc1nc(SCc2ccccc2)[nH]c(=O)c1C | 102% (inactive) |
| CSc1ncc(C(=O)N2CCN(c3ccc(Cl)cc3)CC2)c(C)n1 | 124% (inactive) |
| COc1ccc(NC(=O)c2ccc(CNS(=O)(=O)c3ccc4c(c3)C(C)(C)C(=O)N4C)cc2)cc1 | 114% (inactive) |
| CCOc1ccc(-c2nn(-c3ccc(F)cc3)c3c2cnc2ccc(F)cc23)cc1 | 86% (inactive) |
| COc1ccccc1C(=O)Nc1c(C(=O)N2CCN(c3ccccc3F)CC2)oc2ccccc12 | 101% (inactive) |
| NC(=O)/C=C/C(=O)Nc1ccc2c(c1)OCO2 | 89% (inactive) |
| CCNC(=O)c1sc2ccccc2c1Cl | 124% (inactive) |
| CC(C)CCOc1ccc(C2N=C(N)Nc3nc4ccccc4n32)cc1 (stereo unspecified) | -15% (active) |
| CCOC(=O)c1ccc(NC(=O)CN2c3ccccc3S(=O)(=O)c3ccccc32)cc1 | 121% (inactive) |
| C=Cc1ccc(Cn2nc(-c3ccc(C)cc3)ccc2=O)cc1 | 57% (inactive) |
| CCOc1ccc(CNS(=O)(=O)c2ccc3[nH]c(=O)ccc3c2)cc1 | 80% (inactive) |
| O=C(CS(=O)(=O)c1cccc2nsnc12)Nc1cc(F)ccc1F | 97% (inactive) |
| CCOC(=O)Cc1c(C)nc2c(-c3ccc(Cl)cc3)c(C(F)(F)F)nn2c1C | 49% (inactive) |
| CCOCCCn1c(SCC(=O)Nc2ccccc2OC)nc2c(oc3ccccc32)c1=O | 81% (inactive) |
| CCOC(=O)c1ccc(CNS(=O)(=O)c2c(C)ccc3nsnc23)o1 | 105% (inactive) |
| CC(=O)c1ccc(NC(=O)CC2Nc3cccc4cccc(c34)NC2=O)cc1 (stereo unspecified) | 96% (inactive) |
| O=c1nc2sc3ccccc3n2c(=O)n1-c1ccc(Cl)c(Cl)c1 | 27% (inactive) |

| SMILES | survival |
| --- | --- |
| COC(=O)c1ccc(NC(=O)N2CCC(CN3CCc4ccccc4C3)CC2)cc1 | 1% (active) |
| O=C(Nc1ccc(OC(F)(F)F)cc1)NC1COc2ccccc2C1 (stereo unspecified) | -3% (active) |
| C#CCn1c(/C=C/c2ccc(Cl)cc2)nc2ccccc21 | 23% (active) |
| Cc1ccccc1Cn1c2ccccc2c2cnn(CC(=O)N3CCC(C)CC3)c(=O)c21 | 12% (active) |
| COc1cccc(CNS(=O)(=O)c2ccc(-c3cc(C(F)(F)F)on3)s2)c1 | 87% (inactive) |
| CC(C)(C)OC(=O)N1CCC(c2c(C(=O)NCCN3CCOCC3)cnn2-c2cccc(F)c2)CC1 | 120% (inactive) |
| COc1ccc(N(CC(=O)N2CCN(c3cccc(Cl)c3)CC2)S(=O)(=O)c2c(C)noc2C)cc1 | 84% (inactive) |
| COc1cc(NS(=O)(=O)c2c(C)nc3sc(C)c(C)n3c2=O)cc(OC)c1 | 90% (inactive) |
| Cc1ccc2nc(-c3ccc(C)o3)c(Nc3ccc4c(c3)OCCO4)n2c1 | 19% (active) |
| COc1ccc(OC)c(NC(=O)c2cc(=O)c3c(C)cc(C)cc3o2)c1 | 87% (inactive) |
| COc1cccc(CN2C(=O)c3ccccc3Sc3ccc(C(=O)OCc4ccco4)cc32)c1 | 72% (inactive) |
| COc1ccc(C(C(=O)NCc2ccccc2)N(Cc2ccco2)C(=O)c2cnccn2)cc1 (stereo unspecified) | 101% (inactive) |
| Cc1ccc(C(=O)N2CCN(c3cccc(Cl)c3)CC2)cc1-n1c(C)nc2cccnc21 | 84% (inactive) |
| CCOC(=O)c1cnc2ccccc2c1Nc1ccc(N2CCOCC2)cc1 | 68% (inactive) |
| CCOC(=O)c1c(NC(=O)CCCOc2ccc(C)cc2)sc2c1CCC(C)C2 (stereo unspecified) | 2% (active) |
| CC(=O)Nc1c(C)nn(-c2ccccc2)c1N1CCC(C(=O)NCc2ccccc2Cl)CC1 | -4% (active) |
| CCC(=O)N1CCc2cc(S(=O)(=O)NCCC(=O)Nc3ccc(CC)cc3)ccc21 | 73% (inactive) |
| CCN(CC)C(=O)CSc1nnc(COc2ccc(Br)cc2)o1 | 102% (inactive) |
| CCc1ccc2nc(N(CCN(CC)CC)C(=O)c3ccco3)sc2c1 | 53% (inactive) |
| COc1cccc(C2C(C(=O)Nc3ccc(Cl)cc3)=C(C)Nc3c(C(=O)Nc4ccccc4)cnn32)c1OC (stereo unspecified) | 93% (inactive) |
| CCOC(=O)c1[nH]c(C)c(CCC(=O)NCc2cccc(C)c2)c1C | 105% (inactive) |
| COc1ccccc1N1CCN(C(=O)c2cc(S(=O)(=O)N3CCC(C)CC3)cn2C)CC1 | 0% (active) |
| Cn1c(=O)c2c(-c3ccccc3)n3c(c2n(C)c1=O)C(c1ccc([N+](=O)[O-])cc1)Nc1ccccc1-3 (stereo unspecified) | 21% (inactive) |

| SMILES | survival |
| --- | --- |
| O=C(CSc1nnc(-c2ccc(F)cc2)o1)N1CCCc2ccccc21 | 66% (inactive) |
| Cc1ccc(Cn2c(Cc3ccccc3)nc3ccccc32)cc1 | -1% (active) |
| COc1ccc(CCNC(=O)CSc2nc(-c3ccc(F)cc3)cc(C(F)(F)F)n2)cc1OC | 97% (inactive) |
| Cc1nn(C(=O)c2cccc(F)c2)c(C)c1S(=O)(=O)N1CCCCCC1 | 84% (inactive) |
| Cc1ccc(-c2nn(-c3ccccc3)c3c2cnc2ccccc23)cc1C | 68% (inactive) |
| CNS(=O)(=O)c1cn(CC(=O)N2CCN(c3cc(C)ccc3C)CC2)cc1S(=O)(=O)NC | 83% (inactive) |
| CCOc1ccccc1N(CC)C(=O)c1cc2ccc3cccnc3c2[nH]1 | 74% (inactive) |
| Clc1ccc(NCc2nc3ccccc3n2CCOc2ccccc2)cc1 | 74% (inactive) |
| O=C(O)c1snc2c(=O)[nH]cnc12 | 105% (inactive) |
| CCCSc1nc(=O)c2c(n1C)NC(=O)CC2c1cccc(F)c1F (stereo unspecified) | 82% (inactive) |
| COc1ccc(CCNC(=O)CSc2nc3ccccc3nc2Cc2ccc(Cl)cc2)cc1OC | 10% (active) |
| Cn1cc(S(=O)(=O)c2cccc(Cl)c2)c(=O)c2cc(F)c(N3CCN(c4ccccc4)CC3)cc21 | 1% (active) |
| Cc1ccc(C)c(NC(=O)C(Cc2ccccc2)n2cccc2)c1 (stereo unspecified) | 134% (inactive) |
| Cc1cc(N2CCC(C)CC2)nc2ccc(NC(=O)CCC(=O)N3CCN(c4cccc(C(F)(F)F)c4)CC3)cc12 | 64% (inactive) |
| COC(=O)COc1ccc(S(=O)(=O)N2CCCCC2)cc1C | 117% (inactive) |
| COc1cccc(Cn2c(SCC(=O)N(C)c3ccccc3)nc3ccccc32)c1 | -6% (active) |
| CC1C(=O)Nc2ccc(S(=O)(=O)Nc3ccccc3Br)cc2NC1=O (stereo unspecified) | 89% (inactive) |
| Cc1ccc(CNC(=O)c2c[nH]n3c(=O)c(Cc4ccc(F)cc4Cl)c(C)nc23)cc1 | -15% (active) |
| COc1cc2ccccc2cc1C(=O)Nc1ccc2oc(-c3cccc(Cl)c3Cl)nc2c1 | 71% (inactive) |
| O=C(NCc1ccccc1)c1ccc2nc(CCc3ccccc3)oc2c1 | -3% (active) |
| COc1cccc(C(=O)Nc2nc(-c3nnn(-c4cc(C)ccc4C)c3C)ns2)c1 | 72% (inactive) |
| O=C(NCC1(c2ccccc2)CCCC1)C(=O)Nc1cccc(Br)c1 | 96% (inactive) |
| CC1CCN(C(=O)CSc2n[nH]c(-c3ccc(F)cc3)n2)CC1 | 76% (inactive) |

| SMILES | survival |
| --- | --- |
| Cc1ccc(NC(=O)c2c(C)nc3sc(C(=O)Nc4ccc(F)cc4)c(N)c3c2-c2ccccc2Cl)c(C)c1 | 65% (inactive) |
| CC1CCN(c2nc3nonc3nc2Nc2ccc(F)cc2)CC1 | 103% (inactive) |
| CCc1ccc(C(=O)c2cn(CC(=O)Nc3ccc4c(c3)OCCO4)c3ccc(C)cc3c2=O)cc1 | 84% (inactive) |
| Cc1oc(-c2ccccc2)nc1CNC(=O)NC1CCCCC1 | 72% (inactive) |
| Cc1ccc(C2CCN(C(=O)Nc3ccc(Cl)c(Cl)c3)C2)cc1 (stereo unspecified) | -3% (active) |
| CC(=O)N1CCC(N(Cc2ccc(C)o2)C(=O)Nc2ccc(C)cc2)CC1 | 70% (inactive) |
| Fc1ccc(Br)cc1C1C=C(c2ccc(Br)cc2)Nc2nnnn21 (stereo unspecified) | 81% (inactive) |
| CCCN(C(=O)c1cc2c(s1)-c1ccccc1OC2)c1ccccc1F | -2% (active) |
| CC1CCN(c2ncnc3c2nnn3C)CC1 | 83% (inactive) |
| CC(C)N(C(=O)Cn1cc(SCC(=O)Nc2ccccc2C(F)(F)F)c2ccccc21)C(C)C | 105% (inactive) |
| FC(F)(F)c1cc(-c2ccccc2)nc2cc(-c3ccccc3)nn12 | 75% (inactive) |
| CN(C)CCNC(=O)C(=O)NCC(c1ccc2c(c1)OCO2)N1CCOCC1 (stereo unspecified) | 73% (inactive) |
| CC1=CC(C)C2C(=O)N(c3ccccc3)C(=O)C2C1 (stereo unspecified) | 111% (inactive) |
| CCOC(=O)c1cccc(NC(=O)CCCn2c(C)c3cnn(-c4ccccc4)c(=O)c3c2C)c1 | 77% (inactive) |
| CC(=O)N1CCc2c(sc3c2c(=O)n(Cc2ccccc2)c(=O)n3Cc2ccccc2Cl)C1 | 98% (inactive) |
| Cc1ccc(S(=O)(=O)N2CCN(Cc3ccc4c(c3)OCO4)CC2)cc1 | 64% (inactive) |
| CCn1c(Cc2ccccc2)nnc1SCC(=O)N(C)C1CCCCC1 | 108% (inactive) |
| OCCNc1nc2ccccc2n1CCOc1ccccc1 | 115% (inactive) |
| O=C(c1ccc(F)cc1)n1nc(-c2cccnc2)nc1NCc1ccccc1 | 81% (inactive) |
| CCOc1ccc(CN2CCC(C(=O)NCC3CCCO3)CC2)cc1OC (stereo unspecified) | 99% (inactive) |
| CCOc1ccc(/C=C/c2nc(C#N)c(N3CCN(c4ccc(OC)cc4)CC3)o2)cc1 | 84% (inactive) |
| Fc1ccc(NCc2nnc3n2CCCCC3)cc1Cl | 66% (inactive) |
